Measurements as given in PubChem BioAssay (NCI).
This is part of a sample that, as a whole, favours compounds with a hit. Of some 79,000 tested, about 15% had one in any assay. Calls of active or inactive are those of the source. Rule as the data show it: active = growth inhibition above about 70%; inactive = the rest.

What was measured:
[1] = NCI Yeast Anticancer Drug Screen. Data for the rad50 strain (AID 155);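 also: 0% = growth of vehicle-only cultures of the same strain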; details: S. cerevisiae rad50 strain growth inhibition, hits give high values
Procedure, shortened: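 Genetically altered yeast (DNA repair pathway); compound treatment; growth inhibition vs vehicle ctrl.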

[2] = NCI Yeast Anticancer Drug Screen. Data for the mec2-1 strain (AID 157); details: S. cerevisiae mec2-1 strain, hits give high values
Procedure, shortened: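 mec2-1 yeast strain, carrying an alteration in DNA damage repair or cell cycle control, was exposed to compounds; growth inhibition was measured relative to vehicle-treated controls.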

[3] = NCI Yeast Anticancer Drug Screen. Data for the sgs1 mgt1 strain (AID 161);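 also: 0% = growth of cultures given vehicle only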; details: S. cerevisiae sgs1 mgt1 strain, hits give high values
Procedure, shortened: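 Yeast cells carrying a defined DNA-repair defect were exposed to test compounds. Growth inhibition was measured relative to vehicle-treated controls.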

[4] = NCI Yeast Anticancer Drug Screen. Data for the cln2 rad14 strain (AID 165);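 also: 0% = growth equal to vehicle treated cultures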; details: S. cerevisiae cln2 rad14 strain, hits give high values
Procedure, shortened: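 Yeast carrying cln2 and rad14 alterations (cell cycle control and DNA damage repair) were exposed to compounds. Growth inhibition was measured against vehicle-treated controls.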

[5] = NCI Yeast Anticancer Drug Screen. Data for the bub3 strain (AID 167); details: S. cerevisiae bub3 mutant strain, hits give high values
Procedure, shortened: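 Yeast carrying a defined mutation is treated with each compound, and growth is compared with that of vehicle-exposed cells to give inhibition.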

[6] = NCI Yeast Anticancer Drug Screen. Data for the mlh1 rad18 strain (AID 175); details: S. cerevisiae mlh1 rad18 strain growth inhibition, hits give high values
Procedure, shortened: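 Growth inhibition of the yeast strain was measured after compound exposure and expressed relative to vehicle-treated controls. The strain carries defined defects in DNA damage repair.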

[7] = at 5.0 µM (retest, dose inferred, filed as 0.5)
[8] = at 50.0 µM (retest, dose inferred, filed as 5.0)

Measured: growth inhibition

Cc1ccc(S(=O)(=O)NC(CCC(=O)Nc2ccccc2)C(=O)O)cc1 (configuration not stated)
inactive: [1]; [7] -4% | [1]; [8] 0% | [1]; at 50.0 µM 12.8% | [2]; [7] -4% | [2]; [8] -4% | [2]; at 50.0 µM 18.9% | [3]; [7] -6% | [3]; [8] -20% | [3]; at 50.0 µM 21.2% | [4]; [7] -5% | [4]; [8] -15% | [4]; at 50.0 µM 22% | [5]; [7] -3% | [5]; [8] 2% | [6]; [7] 0% | [6]; [8] -2% | [6]; at 50.0 µM 40.5%
active: [5]; at 50.0 µM 96.2%

Cc1cc(O)c2c(c1)OC1(C)CCC3C(C)(C)CCCC34COC2C14 (configuration not stated)
active: [1]; [8] 97% | [1]; at 50.0 µM 89.5% | [2]; [8] 98% | [2]; at 50.0 µM 87.5% | [3]; [8] 98% | [3]; at 50.0 µM 90.6% | [4]; [8] 98% | [4]; at 50.0 µM 88.5% | [5]; [8] 98% | [5]; at 50.0 µM 85.5% | [6]; [8] 97% | [6]; at 50.0 µM 88.6%
inactive: [1]; [7] 18% | [2]; [7] 16% | [3]; [7] 17% | [4]; [7] 27% | [5]; [7] 6% | [6]; [7] 33%

Cc1nc(Nc2ccc(Cl)cc2)sc1C(=O)NNC(=S)NN
active: [1]; [8] 75% | [1]; at 50.0 µM 91.5% | [2]; at 50.0 µM 88% | [3]; [8] 77% | [3]; at 50.0 µM 91.8% | [4]; at 50.0 µM 91.6% | [5]; [8] 93% | [5]; at 50.0 µM 88.3% | [6]; [8] 82% | [6]; at 50.0 µM 88.5%
inactive: [1]; [7] 25% | [2]; [7] -9% | [2]; [8] 64% | [3]; [7] -3% | [4]; [7] 8% | [4]; [8] 65% | [5]; [7] -5% | [6]; [7] -30%

CC(C)(C)C1=CC(=CC=C2C=CN(CCO)C=C2)C=C(C(C)(C)C)C1=O
active: [1]; [8] 98% | [6]; [8] 73% | [6]; at 50.0 µM 97%
inactive: [1]; [7] -2% | [1]; at 50.0 µM 29.1% | [2]; [7] 0% | [2]; [8] 28% | [2]; at 50.0 µM 35.5% | [3]; [7] -3% | [3]; [8] 51% | [3]; at 50.0 µM 24.6% | [4]; [7] 0% | [4]; [8] 60% | [4]; at 50.0 µM 31.8% | [5]; [7] -5% | [5]; [8] 28% | [5]; at 50.0 µM 31.6% | [6]; [7] -6%

CC1=CC(c2c(O)cc(O)c(C(=O)CCc3ccccc3)c2O)C(C(C)C)CC1 (configuration not stated)
inactive: [1]; [7] 11% | [2]; [7] 10% | [3]; [7] 1% | [4]; [7] 3% | [5]; [7] 21% | [6]; [7] 8%
active: [1]; [8] 88% | [1]; at 50.0 µM 70.8% | [2]; [8] 85% | [2]; at 50.0 µM 83% | [3]; [8] 91% | [3]; at 50.0 µM 80% | [4]; [8] 87% | [4]; at 50.0 µM 79.2% | [5]; [8] 96% | [5]; at 50.0 µM 76% | [6]; [8] 76% | [6]; at 50.0 µM 82.2%

COC1OC(CO)C(O)C(OC(=O)c2ccc([N+](=O)[O-])cc2)C1OS(=O)(=O)c1ccc(C)cc1 (configuration not stated)
inactive: [1]; [7] 2% | [1]; [8] 0% | [1]; at 50.0 µM 31.8% | [2]; [7] -1% | [2]; [8] 7% | [2]; at 50.0 µM -0.1% | [3]; [7] -1% | [3]; [8] 0% | [3]; at 50.0 µM 18.7% | [4]; [7] -1% | [4]; [8] -1% | [4]; at 50.0 µM -2.5% | [5]; [7] 2% | [5]; [8] -2% | [5]; at 50.0 µM -0.2% | [6]; [7] 27% | [6]; [8] 7% | [6]; at 50.0 µM 10.6%

C=CCNC(=S)N/N=C/c1nccc(-c2ccccc2)c1C
active: [1]; [8] 96% | [1]; at 50.0 µM 73.3% | [2]; [8] 97% | [2]; at 50.0 µM 81.6% | [3]; [8] 96% | [3]; at 50.0 µM 82% | [4]; [8] 94% | [4]; at 50.0 µM 84.7% | [5]; [8] 95% | [5]; at 50.0 µM 84.5% | [6]; [8] 93% | [6]; at 50.0 µM 78.5%
inactive: [1]; [7] 37% | [2]; [7] 29% | [3]; [7] 46% | [4]; [7] 38% | [5]; [7] 54% | [6]; [7] 24%

Clc1ccc(C(CCc2ccc(Br)cc2)Cn2ccnc2)c(Cl)c1 (configuration not stated)
active: [1]; [7] 94% | [1]; [8] 99% | [1]; at 50.0 µM 99.4% | [2]; [7] 82% | [2]; [8] 99% | [2]; at 50.0 µM 99.5% | [3]; [7] 87% | [3]; [8] 99% | [4]; [7] 72% | [4]; [8] 99% | [4]; at 50.0 µM 99.5% | [5]; [7] 91% | [5]; [8] 99% | [5]; at 50.0 µM 99.2% | [6]; [7] 71% | [6]; [8] 98% | [6]; at 50.0 µM 99.5%
inactive: [3]; at 50.0 µM 59.7%

CC1(C)OC2C(CO)OC(n3ncc(=S)[nH]c3=O)C2O1 (configuration not stated)
active: [5]; at 50.0 µM 71%
inactive: [1]; [7] -4% | [1]; [8] 28% | [1]; at 50.0 µM -10.5% | [2]; [7] -8% | [2]; [8] 6% | [2]; at 50.0 µM 10.7% | [3]; [7] 4% | [3]; [8] 45% | [3]; at 50.0 µM -1.45% | [4]; [7] -1% | [4]; [8] 45% | [4]; at 50.0 µM -1.95% | [5]; [7] 6% | [5]; [8] 15% | [6]; [7] -1% | [6]; [8] 30% | [6]; at 50.0 µM -24.9%

O=[N+]([O-])c1ccc(C2=Nn3c(nnc3-c3ccc(Cl)cc3)SC2)o1
active: [1]; [8] 83% | [3]; [8] 73% | [4]; [8] 94% | [5]; [8] 93% | [6]; [8] 91% | [6]; at 50.0 µM 79.3%
inactive: [1]; [7] 19% | [1]; at 50.0 µM 66.5% | [2]; [7] 10% | [2]; [8] 44% | [2]; at 50.0 µM 37.7% | [3]; [7] 29% | [3]; at 50.0 µM 62.1% | [4]; [7] -2% | [4]; at 50.0 µM 65.5% | [5]; [7] 12% | [5]; at 50.0 µM 55.9% | [6]; [7] 30%

CCCCCCCCNc1nc(Cl)nc2c1cnn2C
active: [5]; [8] 80% | [6]; [8] 84%
inactive: [1]; [7] 2% | [1]; [8] 40% | [1]; at 50.0 µM 0.3% | [2]; [7] -1% | [2]; [8] 59% | [2]; at 50.0 µM -17.9% | [3]; [7] 3% | [3]; [8] 68% | [3]; at 50.0 µM 24.2% | [4]; [7] -4% | [4]; [8] 62% | [4]; at 50.0 µM -10.6% | [5]; [7] -5% | [5]; at 50.0 µM 42.4% | [6]; [7] 12% | [6]; at 50.0 µM 45.5%

CC1=C(C2CO2)C(=O)C(C)=C(C2CO2)C1=O (configuration not stated)
inactive: [1]; [7] 68% | [2]; [7] 40% | [3]; [7] 43% | [4]; [7] 59% | [5]; [7] 43% | [6]; [7] 60%
active: [1]; [8] 100% | [1]; at 50.0 µM 99.6% | [2]; [8] 100% | [2]; at 50.0 µM 99.5% | [3]; [8] 99% | [3]; at 50.0 µM 99.5% | [4]; [8] 99% | [4]; at 50.0 µM 99.5% | [5]; [8] 99% | [5]; at 50.0 µM 98.2% | [6]; [8] 99% | [6]; at 50.0 µM 99.5%

C=CCOc1ccc(-c2ccccc2)cc1C(=O)NC
inactive: [1]; [7] -9% | [1]; [8] -5% | [1]; at 50.0 µM 1.25% | [2]; [7] 2% | [2]; [8] -6% | [2]; at 50.0 µM 6.3% | [3]; [7] -2% | [3]; [8] 20% | [3]; at 50.0 µM 5.1% | [4]; [7] -42% | [4]; [8] -5% | [4]; at 50.0 µM 8.95% | [5]; [7] -3% | [5]; [8] 8% | [5]; at 50.0 µM 42.9% | [6]; [7] -3% | [6]; [8] 20% | [6]; at 50.0 µM 22.1%

Cc1ccc(Nc2nc3nc[nH]c3c(=O)[nH]2)cc1CO
inactive: [1]; [7] 2% | [1]; [8] 13% | [1]; at 50.0 µM -4.35% | [2]; [7] 10% | [2]; [8] 2% | [2]; at 50.0 µM -12.4% | [3]; [7] -12% | [3]; [8] 14% | [3]; at 50.0 µM -0.6% | [4]; [7] -2% | [4]; [8] -4% | [4]; at 50.0 µM 0% | [5]; [7] 2% | [5]; [8] -4% | [5]; at 50.0 µM -8.75% | [6]; [7] 15% | [6]; [8] 7% | [6]; at 50.0 µM 4.8%
